In PubChem BioAssay AID652048 (National Center for Advancing Translational Sciences (NCATS), 2013) one finds max activation data, which are given here for 24 compounds.

In all, about 410,000 compounds went through this assay and about 2,400 (0.59%) were called active. No stated cut-off is given here; in the data, active means max activation above about 30%; inactive means the rest. The full list was thinned out, with actives kept by preference.

For this test, the target named is D(3) dopamine receptor (Homo sapiens) (UniProt P35462). Nature of the test: qHTS of D3 Dopamine Receptor Agonist: qHTS. Further: 0% is about no effect. Conditions: D3R DiscoveRx beta-arrestin cells, luminescence, 90 min; hits give high values. The gist of the method: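 Agonist mode: compounds and dopamine controls were applied to plated cells for 90 min at 37 degrees C after an overnight attachment at 1500 cells/well. Luminescent read-out followed 30 - 60 minutes at room temperature with DiscoveRx detection reagent.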
Sequence of D(3) dopamine receptor (Homo sapiens) (P35462 whole entry, looked up): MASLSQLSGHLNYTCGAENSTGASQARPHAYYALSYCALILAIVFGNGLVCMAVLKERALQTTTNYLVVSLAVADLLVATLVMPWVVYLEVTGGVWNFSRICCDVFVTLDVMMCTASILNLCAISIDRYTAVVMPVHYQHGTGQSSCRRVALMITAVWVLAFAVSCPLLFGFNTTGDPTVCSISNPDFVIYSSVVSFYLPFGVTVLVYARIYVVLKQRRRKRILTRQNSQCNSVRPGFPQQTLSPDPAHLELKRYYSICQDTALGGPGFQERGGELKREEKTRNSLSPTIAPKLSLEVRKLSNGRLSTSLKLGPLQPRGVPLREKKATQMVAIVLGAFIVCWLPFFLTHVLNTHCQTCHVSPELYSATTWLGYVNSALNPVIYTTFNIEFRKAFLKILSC
On the technique in general: Quantitative high-throughput screening tests each substance at several concentrations.
`NNc1nnc(Cc2ccncc2)c2ccccc12`: the max activation is 4.9% (inactive).
As to `O=C1c2cccc3cccc(c23)N1CN1CCN(c2ccccn2)CC1`, the max activation was 7.73% (inactive).
The result for `O=C(Nc1ccc(O)cc1)c1ccccc1O` reads -0.0653% (inactive); that for `O=C(Cn1nnc(-c2ccccc2)n1)N/N=C/c1ccc(-c2ccc(Cl)cc2)o1`, 34.9% (active).
On to `COc1ccc(CNC(=O)CCc2c(C)nn(-c3ccc(N4CCCC4)nn3)c2C)cc1`, for which the max activation is 9.29% (inactive).
For the compound `COc1cc(CNCCSc2nnnn2C)ccc1OCc1c(F)cccc1Cl`, the max activation was -12.1% (inactive).
As to `CCC(Cc1ccccc1)NS(=O)(=O)c1ccc2c(c1)NC(=O)CS2` (centres undefined), the max activation is 34.1% (active).
Regarding `COC(=O)c1ccc(NC(=O)CCc2c(C)nn(-c3ccc(N4CCCC4)nn3)c2C)cc1`, the max activation was -2.49% (inactive).
As to `CCSc1nnc2c(n1)OC(c1ccc(OCC(=O)O)cc1)Nc1ccccc1-2` (centres undefined), the max activation was 6.71% (inactive).
As to `Cc1cc2nc(-c3ccc(NC(=O)c4cccnc4)cc3)oc2cc1C`, the max activation is 32.8% (active).
For `Cc1ccc(CN2CCC(CNC(=O)c3cnn(-c4ccccc4Cl)c3C3CCN(C(=O)OC(C)(C)C)CC3)CC2)cc1`, the max activation was -13.6% (inactive).
With `Cc1cccc(C(CC(=O)NCC2(c3ccccc3)CCCC2)c2ccccc2)c1O` (centres undefined), the max activation was -11.1% (inactive).
Turning to `Cc1ccc(CSc2nc3cccnc3n2Cc2ccc(C(=O)NC3CC3)cc2)cc1`, the max activation was 2.04% (inactive).
In the case of `CCCCCCCCCCCCCCCCO`, the max activation was 11.6% (inactive).
Regarding `Cn1nnc2c(N3CCN(c4ccccc4)CC3)ncnc21`, the max activation was 1.99% (inactive).
Regarding `COc1cc(NS(=O)(=O)c2ccc3c(c2)OCC(C(=O)N2CCCC2)O3)cc(OC)c1` (centres undefined), the max activation was 19.5% (inactive).
With `O=C1CC(c2nnc(Cc3ccc(Cl)cc3)o2)CN1c1ccccc1` (centres undefined) the figure was 10.5% (inactive); with `COc1ccc(N2CC(C(=O)NCCN3C(=O)S/C(=C\c4cccnc4)C3=O)CC2=O)c(OC)c1` (centres undefined), 2.93% (inactive).
`CC(C)(C)OC(=O)N1CCC(c2c(C(=O)NCCc3ccsc3)cnn2-c2ccc(F)cc2F)CC1`: the max activation was 6.51% (inactive).
With `CCOC(=O)c1sc(NC(=O)/C=C/c2ccc(C(C)C)cc2)c(C(=O)OCC)c1C` the figure was -9.68% (inactive).
With `Cc1cc(C)cc(NC(=O)CSc2nc(=O)n(CCN3CCOCC3)c3c2CCC3)c1` the figure was 0.821% (inactive); with `COc1ccccc1-n1c(-c2ccc(C)cc2)cn2c3c(=O)n(C)c(=O)n(C)c3nc12`, -0.938% (inactive); with `Cn1c(CCN2CCN(c3ccccn3)CC2)nc2cc(NS(=O)(=O)c3ccc(F)cc3)ccc21`, 2.61% (inactive).
The result for `CCn1c(CNC(=O)c2cc(OC)c(OC)c(OC)c2)cc2cc(C)ccc21` reads 30.2% (active).
